From PubChem BioAssay
The source made the active and inactive calls.

Tests used:
[1] = optical density shifts of acrAB sulA E. coli – strain DRC41, OD650, 48 h, E. coli filamentation inducer project, primary screen (AID 1152); details: higher = more signal, called active from +8 up or from −8 down;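 also: E. coli MC1000 strain DRC41 lacking acrAB efflux pump and sulA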
[2] = probe aLefty1 binding on compound microarray – biochemical, small-molecule microarray, 635/667 nm fluorescence, primary screen (AID 1153); details: higher = more signal;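 also: score merges spot fluorescence with signal-to-noise ratio from the scanned slide images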
[3] = plasmodial surface anion channel blockers, osmotic lysis – cell-based, P. falciparum Indochina, OD700, 1 h, primary screen (AID 1154); details: P. falciparum Indochina infected RBC osmotic lysis, higher = more signal, called active from +8 up or from −8 down
[4] = plasmodial surface anion channel blockers, osmotic lysis – cell-based, P. falciparum Indochina, OD700, 2 h, primary screen (AID 1155);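 also: lysis reports solute entry through the parasite surface anion channel PSAC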; details: P. falciparum Indochina infected erythrocytes, higher = more signal, called active from +8 up or from −8 down
[5] = changes in parasitized red cell lysis, either direction – P. falciparum Indochina, OD700, 3 h, PSAC antagonist project, primary screen (AID 1156); details: P. falciparum-infected erythrocytes, osmotic lysis, higher = more signal, called active from +8 up or from −8 down
[6] = plasmodial surface anion channel blockers, osmotic lysis – cell-based, P. falciparum Indochina, OD700, 18 h, primary screen (AID 1157); details: P. falciparum Indochina infected erythrocytes, osmotic lysis OD700, 18 h; higher = more signal, called active from +8 up or from −8 down
[7] = S6 kinase pathway phospho-S6 level changes – cell-based, A549, cytoblot, luminescence, serum-stimulated, primary screen (AID 1158); details: 5 h, higher = more signal;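 also: serum-stimulated A549 lung adenocarcinoma cells; signal is phosphorylated S6 detected by cytoblot immunostaining with HRP secondary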
[8] = target: NADPH oxidase 2 (Homo sapiens) (UniProt P04839); experiment: compounds shifting NOX2 Amplex Red fluorescence – cell-based, HEK293-NOX2, PMA-stimulated, NOX inhibitor project, primary screen (AID 1159); details: 45 min, higher = more signal, called active from +8 up or from −8 down; also: test concentration not given here
Sequence of NADPH oxidase 2 (Homo sapiens) (P04839 whole entry, looked up): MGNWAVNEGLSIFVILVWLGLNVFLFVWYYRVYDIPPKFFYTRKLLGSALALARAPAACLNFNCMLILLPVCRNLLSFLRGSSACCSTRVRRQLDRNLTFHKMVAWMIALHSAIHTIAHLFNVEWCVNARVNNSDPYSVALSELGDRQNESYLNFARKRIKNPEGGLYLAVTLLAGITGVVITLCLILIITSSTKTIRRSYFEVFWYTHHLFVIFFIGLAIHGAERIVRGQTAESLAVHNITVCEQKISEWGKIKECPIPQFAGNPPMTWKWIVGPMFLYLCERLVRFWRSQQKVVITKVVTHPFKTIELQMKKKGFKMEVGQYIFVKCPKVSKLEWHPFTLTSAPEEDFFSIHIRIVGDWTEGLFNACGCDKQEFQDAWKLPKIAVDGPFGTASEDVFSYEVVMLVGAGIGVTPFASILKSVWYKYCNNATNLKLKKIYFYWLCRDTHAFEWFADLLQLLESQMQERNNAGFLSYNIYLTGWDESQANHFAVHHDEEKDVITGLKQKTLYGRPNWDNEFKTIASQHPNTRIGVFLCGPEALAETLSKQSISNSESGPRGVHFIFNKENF

[9] = target: NADPH oxidase 4 (Homo sapiens) (UniProt Q9NPH5); experiment: compounds shifting NOX4 Amplex Red fluorescence – cell-based, HEK293-NOX4, tetracycline-induced, NOX inhibitor project, primary screen (AID 1160); details: HEK293-NOX4, Amplex Red H2O2 fluorescence, 45 min; higher = more signal, called active from +8 up or from −8 down
Sequence of NADPH oxidase 4 (Homo sapiens) (Q9NPH5 whole entry, looked up): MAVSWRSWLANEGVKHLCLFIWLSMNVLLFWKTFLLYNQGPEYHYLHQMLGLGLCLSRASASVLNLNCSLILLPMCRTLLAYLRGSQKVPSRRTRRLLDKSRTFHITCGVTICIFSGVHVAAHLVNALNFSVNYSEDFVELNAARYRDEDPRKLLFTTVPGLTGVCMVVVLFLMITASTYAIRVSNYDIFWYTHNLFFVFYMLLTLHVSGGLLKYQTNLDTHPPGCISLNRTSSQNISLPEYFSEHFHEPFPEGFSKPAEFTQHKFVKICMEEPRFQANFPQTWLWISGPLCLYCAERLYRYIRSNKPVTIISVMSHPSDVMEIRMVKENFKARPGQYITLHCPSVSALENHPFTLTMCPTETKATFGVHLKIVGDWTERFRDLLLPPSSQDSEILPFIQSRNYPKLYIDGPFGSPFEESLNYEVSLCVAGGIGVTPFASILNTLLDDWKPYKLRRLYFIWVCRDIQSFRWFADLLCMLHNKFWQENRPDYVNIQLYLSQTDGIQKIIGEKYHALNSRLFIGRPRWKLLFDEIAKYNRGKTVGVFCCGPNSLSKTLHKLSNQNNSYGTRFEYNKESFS

[10] = target: NADPH oxidase 5 (Homo sapiens) (UniProt Q96PH1); experiment: compounds shifting NOX5 Amplex Red fluorescence – cell-based, HEK293-NOX5, NOX inhibitor project, primary screen (AID 1161); details: HEK293-NOX5, ionomycin, 45 min, higher = more signal
Sequence of NADPH oxidase 5 (Homo sapiens) (Q96PH1 whole entry, looked up): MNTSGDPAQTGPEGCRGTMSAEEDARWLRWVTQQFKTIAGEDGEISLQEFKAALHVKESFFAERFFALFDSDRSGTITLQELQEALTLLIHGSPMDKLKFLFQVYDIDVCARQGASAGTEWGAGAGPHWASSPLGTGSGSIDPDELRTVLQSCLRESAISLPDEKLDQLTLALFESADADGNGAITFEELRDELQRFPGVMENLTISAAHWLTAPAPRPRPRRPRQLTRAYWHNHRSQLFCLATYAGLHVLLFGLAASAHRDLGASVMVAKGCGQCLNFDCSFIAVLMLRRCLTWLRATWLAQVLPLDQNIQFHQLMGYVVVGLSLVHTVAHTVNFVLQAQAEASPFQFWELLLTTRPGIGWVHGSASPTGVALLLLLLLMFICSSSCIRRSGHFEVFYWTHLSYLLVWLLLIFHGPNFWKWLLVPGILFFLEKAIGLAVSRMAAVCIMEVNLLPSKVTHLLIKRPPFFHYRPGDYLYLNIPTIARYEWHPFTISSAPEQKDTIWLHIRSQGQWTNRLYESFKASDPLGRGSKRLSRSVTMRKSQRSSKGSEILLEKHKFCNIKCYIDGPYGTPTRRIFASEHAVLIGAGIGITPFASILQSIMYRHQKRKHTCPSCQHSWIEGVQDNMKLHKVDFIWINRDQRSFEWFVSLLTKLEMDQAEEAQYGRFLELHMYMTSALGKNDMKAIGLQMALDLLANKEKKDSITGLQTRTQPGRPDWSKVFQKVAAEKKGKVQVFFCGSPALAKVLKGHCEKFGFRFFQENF

Row | SMILES | z-score [1] | composite z-score [2] | z-score [3] | z-score [4] | z-score [5] | z-score [6] | z-score [7] | z-score [8] | z-score [9] | z-score [10]
1 | CC(C)CON=C1C[C@@H](O)[C@@H](O)[C@@H]2[C@@H]3C(=O)N(Cc4ccc5c(c4)OCO5)C(=O)[C@@H]3CC[C@H]12 | -0.135 (inactive) | -0.198 | 1.22 (inactive) | 0.32 (inactive) | 0.337 (inactive) | 0.108 (inactive) | -0.27 | -0.378 (inactive) | 1.02 (inactive) | -0.146
2 | C=CC[C@@H]1C=C[C@H](ON=C2[C@H]3CCn4c(=O)n(-c5ccccc5)c(=O)n4[C@H]3[C@H](O)[C@@H]3O[C@H]23)[C@@H](CO)O1 | -0.263 (inactive) | -0.28 | 1.56 (inactive) | 1.07 (inactive) | 0.204 (inactive) | 0.588 (inactive) | -1.02 | -0.276 (inactive) | 0.964 (inactive) | 0.394
3 | CC(CCN1CCCCc2nc(C)c(C)cc21)=NO[C@@H](C)c1cn([C@H](CO)Cc2ccccc2)nn1 | 0.72 (inactive) | 0.0618 | 2.04 (inactive) | 0.32 (inactive) | 0.729 (inactive) | 0.367 (inactive) | -0.11 | -2.09 (inactive) | -0.106 (inactive) | -0.199
4 | CCc1cc2c(nc1CC)CCN(CCC(C)=NO[C@@H](C)c1cn([C@H](CO)Cc3ccccc3)nn1)C2 | 0.0933 (inactive) | -0.0011 | 4.48 (inactive) | 0.586 (inactive) | -0.0919 (inactive) | 0.49 (inactive) | 0.434 | -1.4 (inactive) | 0.033 (inactive) | 0.858
5 | CO[C@H](C1CCCCC1)[C@H](C)C=CCC(=O)OCCCc1ccccc1 | 0.101 (inactive) | -0.194 | 1.56 (inactive) | 0.726 (inactive) | -1.17 (inactive) | 0.22 (inactive) | -0.285 | 0.435 (inactive) | -3.56 (inactive) | -2.56
6 | Cc1cc2c(nc1C)CCCN2CC(O)CN1CCCc2nc(C)c(C)cc21 | -0.171 (inactive) | 0.547 | -0.274 (inactive) | 0.185 (inactive) | 0.249 (inactive) | -0.0697 (inactive) | -0.669 | 0.803 (inactive) | 0.628 (inactive) | -0.575
7 | CCC(=O)[C@@]1(O)C(=O)N2C(=C3C(=O)OCC[C@@H]31)N(Cc1ccccc1)C(C)=C(C(=O)OC)[C@H]2c1ccccc1 | -0.426 (inactive) | -0.103 | 0.246 (inactive) | 0.633 (inactive) | -0.242 (inactive) | 0.465 (inactive) | -0.131 | 0.0553 (inactive) | -0.147 (inactive) | 0.245
8 | CC(C)CON=C1[C@H]2CCn3c(=O)n(Cc4cc5c(cc4Cl)OCO5)c(=O)n3[C@H]2[C@H](O)[C@@H]2O[C@H]12 | -1.41 (inactive) | 0.0004 | 0.292 (inactive) | -1.05 (inactive) | 0.599 (inactive) | -2.22 (inactive) | 0.261 | 0.42 (inactive) | 0.223 (inactive) | -0.799
9 | CO[C@@H]1COC(=O)[C@@H]2CCCN2C(=O)[C@@H](C)COC(=O)CC=C[C@H]1C | -0.481 (inactive) | 0.0553 | 0.202 (inactive) | -0.116 (inactive) | 0.601 (inactive) | 0.0246 (inactive) | -0.641 | -0.48 (inactive) | 0.393 (inactive) | 0.0919
10 | CCOC(=O)[C@H](CC(C)C)NC(=O)CCC1CC(OC(=O)NCc2cccc3ccccc23)CC2(CCCC(COC(=O)NCc3ccncc3)O2)O1 (stereo not given in full) | 0.432 (inactive) | -0.142 | 7.59 (inactive) | 1.02 (inactive) | -0.416 (inactive) | 0.42 (inactive) | 0.351 | 0.402 (inactive) | 0.142 (inactive) | 0.365
11 | CC(C)CON=C1C[C@@H](O)[C@@H](O)[C@@H]2[C@@H]3C(=O)N(C4CCCCC4)C(=O)[C@@H]3CC[C@@H]12 | -1.24 (inactive) | -0.0662 | -0.133 (inactive) | -0.346 (inactive) | -0.383 (inactive) | -0.0384 (inactive) | -0.354 | 1 (inactive) | -1.59 (inactive) | -0.143
12 | CCOC(=O)[C@H](Cc1ccccc1)NC(=O)CCC1CC(OC(=O)NCc2cccc3ccccc23)CC2(CCCC(COC(=O)NCc3cccc(C(F)(F)F)c3)O2)O1 (stereo not given in full) | 0.263 (inactive) | -0.0984 | 18.5 (active) | 2.83 (inactive) | 0.654 (inactive) | 0.493 (inactive) | -0.283 | 0.402 (inactive) | 0.0385 (inactive) | -0.162
13 | C#CCCCON=C1[C@H]2CCn3c(=O)n(-c4ccccc4)c(=O)n3[C@H]2[C@H](O)[C@@H]2O[C@H]12 | 0.555 (inactive) | -0.19 | 0.116 (inactive) | -1.22 (inactive) | 0.43 (inactive) | -2.27 (inactive) | 3.11 | -0.858 (inactive) | 0.137 (inactive) | 0.607
14 | CC(C)=CCCC(C)=CCON=C1C[C@@H](O)[C@@H](O)[C@@H]2[C@@H]3C(=O)N(c4ccc(F)cc4F)C(=O)[C@@H]3CC[C@H]12 | -0.061 (inactive) | 0.173 | 13.7 (active) | 0.545 (inactive) | 2.8 (inactive) | -0.87 (inactive) | -0.0997 | -0.0501 (inactive) | -1.83 (inactive) | -4.58
15 | C[C@@H]1NC(=O)[C@@H](C)COC(=O)[C@H](C)NC(=O)[C@@H](C)COC1=O | -2.21 (inactive) | -0.248 | 0.116 (inactive) | -0.334 (inactive) | -0.172 (inactive) | -1.15 (inactive) | 0.35 | -0.0632 (inactive) | -1.11 (inactive) | 0.136
16 | O=C(NN=C1C[C@@H](O)[C@@H](O)[C@@H]2[C@@H]3C(=O)N(C4CCCCC4)C(=O)[C@@H]3CC[C@H]12)OCc1ccccc1 | -0.898 (inactive) | 0.0721 | 7.54 (inactive) | 0.844 (inactive) | 0.522 (inactive) | 0.551 (inactive) | 0.0279 | -0.0856 (inactive) | -1.85 (inactive) | -0.671
17 | O=C1CCCC=C1C(O)CCCCBr (stereo not given) | 0.549 (inactive) | 0.155 | 3.79 (inactive) | 1.15 (inactive) | 1.02 (inactive) | 0.759 (inactive) | 0.231 | -0.772 (inactive) | 0.241 (inactive) | -0.921
18 | CCCNC(=O)OC[C@H]1O[C@H](CCON=Cc2ccc(C(=O)N3[C@H](c4ccc(C)cc4)[C@@H](C)CC[C@H]3C(=O)OC)cc2)C=C[C@@H]1Oc1ccc(OC)cc1 | 0.33 (inactive) | -0.16 | 1.21 (inactive) | 0.674 (inactive) | 0.0952 (inactive) | 0.612 (inactive) | -0.619 | 0.725 (inactive) | 0.611 (inactive) | 0.393
19 | O=C(NN=C1C[C@@H](O)[C@@H](O)[C@@H]2[C@@H]3C(=O)N(C4CCCCC4)C(=O)[C@@H]3CC[C@@H]12)OCc1ccccc1 | 0.536 (inactive) | -0.407 | 4.15 (inactive) | 0.586 (inactive) | 0.228 (inactive) | 0.229 (inactive) | -0.146 | -0.457 (inactive) | -0.223 (inactive) | 0.118
20 | O=c1n(Cc2cc3c(cc2Cl)OCO3)c(=O)n2n1CC[C@@H]1C(=NOC[C@@H](O)COCc3ccco3)[C@H]3O[C@H]3[C@@H](O)[C@@H]12 | -0.289 (inactive) | 0.175 | 0.0384 (inactive) | 0.012 (inactive) | -0.258 (inactive) | -0.138 (inactive) | 0.393 | 0.0338 (inactive) | -1.95 (inactive) | -0.278
21 | COC(=O)CC=C[C@@H](C)[C@@H](C=NOCC[C@@H]1C=C[C@H](OC(C)=O)[C@@H](COC(C)=O)O1)NS(=O)(=O)c1ccc(C)cc1 | 0.385 (inactive) | 0.212 | 0.944 (inactive) | 0.107 (inactive) | -0.113 (inactive) | 0.196 (inactive) | -0.879 | 0.174 (inactive) | 0.911 (inactive) | -0.075
22 | COC(=O)[C@H](C)NC(=O)CCC1CC(OC(=O)NCc2ccc3c(c2)OCO3)CC2(CCCC(COC(=O)NCC(c3ccccc3)c3ccccc3)O2)O1 (stereo not given in full) | 0.246 (inactive) | -0.0969 | 17.6 (active) | 4.8 (inactive) | 1.34 (inactive) | -0.685 (inactive) | 3.66 | -1.25 (inactive) | -1.5 (inactive) | -3.77
23 | COC(=O)CC=C[C@@H](C)[C@@H](C=NO[C@H](C)c1cn([C@H](CO)Cc2ccccc2)nn1)NS(=O)(=O)c1ccc(C)cc1 | -0.0528 (inactive) | 0.173 | 2.17 (inactive) | 0.674 (inactive) | 0.605 (inactive) | 0.22 (inactive) | -1.07 | 0.679 (inactive) | 0.685 (inactive) | -0.0369
24 | COc1cccc([C@@H]2Oc3ccc(OC)cc3C(=O)[C@H]2O)c1 | -0.542 (inactive) | -0.101 | 4.92 (inactive) | -0.384 (inactive) | 1.13 (inactive) | -1.28 (inactive) | 2.08 | -2.25 (inactive) | -1.51 (inactive) | -1.77
25 | CC(C)=CCCC(C)=CCON=C1C[C@@H](O)[C@@H](O)[C@@H]2[C@@H]3C(=O)N(c4cccc(Oc5ccccc5)c4)C(=O)[C@@H]3CC[C@@H]12 | -1.15 (inactive) | -0.0501 | 3.39 (inactive) | -0.298 (inactive) | 1.24 (inactive) | -2 (inactive) | 0.313 | -1.33 (inactive) | -0.237 (inactive) | -3.35
26 | CC(C)CON=C1C[C@@H](O)[C@@H](O)[C@@H]2[C@@H]3C(=O)N(c4cccc(Oc5ccccc5)c4)C(=O)[C@@H]3CC[C@@H]12 | -0.211 (inactive) | -0.321 | 2.34 (inactive) | -0.696 (inactive) | 1.07 (inactive) | -1.36 (inactive) | 0.6 | -0.191 (inactive) | 0.352 (inactive) | -0.51
